In all, about 290,000 compounds went through this assay and about 11,000 (3.8%) were called active. For the sample, actives were picked, then their nearest neighbours and some compounds at random. Values without a mark were called inactive.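 How the source made its calls: active means mean replicate inhibition above about 79%, with every replicate also reaching it (limit read from the data); inconclusive means only one of the two criteria met; inactive means mean below limit and not every replicate reaching it.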
Target: FAD-linked sulfhydryl oxidase ALR (Homo sapiens) (UniProt P55789)
Assay: ALR-catalysed DTT oxidation blockers – biochemical, H2O2 detection, HRP-luminol luminescence, single point, primary screen (AID 485317)
Conditions: purified ALR, hits give high values, concentration not given here

Sequence of FAD-linked sulfhydryl oxidase ALR (Homo sapiens) (P55789 whole entry, looked up): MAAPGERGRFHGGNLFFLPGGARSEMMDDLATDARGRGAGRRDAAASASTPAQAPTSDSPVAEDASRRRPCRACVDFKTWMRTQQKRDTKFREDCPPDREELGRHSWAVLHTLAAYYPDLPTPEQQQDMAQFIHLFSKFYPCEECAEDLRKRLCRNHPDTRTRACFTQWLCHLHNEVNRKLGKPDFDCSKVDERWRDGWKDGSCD

Row | Compound | inhibition
1 | O=C(Nc1cccc(-c2nc3ccccc3[nH]2)c1)c1ccc(C(=O)Nc2cccc(-c3nc4ccccc4[nH]3)c2)cc1 | -5.21%
2 | CC(NC(=O)c1cccc(S(=O)(=O)N2CCc3ccccc3C2)c1)c1ccco1 (stereo not drawn) | -3.35%
3 | CCC(CO)Oc1cc(NC(=O)c2cccc(F)c2)c2ncn(C(C)C)c2c1 (stereo not drawn) | -32.8%
4 | O=C(Nc1cccc(F)c1)NC1CCCCCCC1 | 43.5%
5 | CN(C(=O)CN1C(=O)/C(=C/c2ccc(Cl)cc2)SC1=S)C1CCS(=O)(=O)C1 (stereo not drawn) | -8.19%
6 | CCOc1ccc2[nH]c(C(=O)N/N=C/c3cccc(OC)c3OC)cc2c1 | -44.7%
7 | COc1cc2ccccc2cc1C(=O)Nc1nc(C)c(C(C)=O)s1 | -3.67%
8 | COC(OC)c1ccnc(SCc2ccccc2Cl)n1 | -8.94%
9 | Cc1ccc(NC(=O)CS(=O)CC(=O)N(c2ccccc2)C(C)C(=O)NC2CCCC2)cc1 (stereo not drawn) | -4.87%
10 | CCN(CC)c1ccc(/C=N/Nc2nc(C)cc(=O)[nH]2)cc1 | 99.1% (active)
11 | Cc1cc(NC(=O)CSc2nc(C(C)C)nc3sc4c(c23)CCC(C)C4)no1 (stereo not drawn) | -10.2%
12 | CN(C(=O)COC(=O)c1ccc(Br)o1)c1c(N)n(Cc2ccccc2)c(=O)[nH]c1=O | -5.35%
13 | CCC(=O)N1c2ccc(S(=O)(=O)CCC(=O)N3CCN(c4ccccc4)CC3)cc2CC1C (stereo not drawn) | 98.5% (active)
14 | CC(=O)c1ccc(NC(=O)CSc2nc3ccccc3c(=O)n2CCCN2CCOCC2)cc1 | 23.1%
15 | Cc1cccc(N(CC(O)CN(C)C)S(=O)(=O)c2ccccc2)c1 (stereo not drawn) | -4.54%
16 | CCC(=O)N1CCN=C1SCc1ccc(F)cc1 | 98.7% (active)
17 | O=C(O)CCC(=O)N(Cc1ccccc1)Cc1ccccc1 | -2.42%
18 | Cc1ccc2c(c1)C(O)(CC(=O)c1cccnc1)C(=O)N2 (stereo not drawn) | -0.959%
19 | Cc1nc2ncnn2c(C)c1CCC(=O)N1CCN(C(=O)c2ccco2)CC1 | 0.394%
20 | COc1cccc(N2CC(NS(=O)(=O)c3ccc(Cl)cc3)CC2=O)c1 (stereo not drawn) | -2.83%

Row | Compound | inhibition
21 | O=C(CSCc1ccccc1Cl)NNC(=O)c1ccccc1 | 99.6% (active)
22 | Cc1ccc(C)c(OCC(=O)NNC(=O)C2CCC2)c1 | -3.99%
23 | CC(=O)NCCNC(=O)c1cc(-c2cccc3ccccc23)nc2ccccc12 | -1.4%
24 | Cc1cc(C(=O)O)ccc1[N+](=O)[O-] | -8.6%
25 | O=C(N/N=C\c1ccc(Br)cc1)c1ccc(Cn2cccn2)o1 | 0.182%
26 | CC1CCc2sc(C(=O)NCC(c3ccco3)N3CCCCC3)cc2C1 (stereo not drawn) | -3.3%
27 | CC(=O)Nc1cccc(C(=O)OCC(=O)NCc2cc(C)c(O)c(C)c2)c1 | 25.7%
28 | Cn1nc(-c2ccc(Cl)cc2)c2cc(C(=O)NCc3ccco3)sc21 | 86.8% (active)
29 | COc1cccc(NCCC(=O)c2cccc([N+](=O)[O-])c2)c1 | 97.4% (active)
30 | COc1ccccc1/C=N/Nc1nc(C)c(C(C)=O)s1 | 3.01%
31 | Cc1ccc(OCC(=O)N2CCN(S(=O)(=O)c3ccc(Cl)s3)CC2)cc1C | -2.26%
32 | O=S(=O)(c1ccc(SCc2ccccc2)nc1)N1CCCCCC1 | -0.984%
33 | O=C(COC(=O)c1cc(S(=O)(=O)N2CCOCC2)ccc1Cl)NCCc1ccccc1 | -0.788%
34 | NC(=O)CSc1nnc(NC(=O)c2ccc3ccccc3c2)s1 | -2.49%
35 | CC1CCCCC1NC(=O)c1cc(=O)[nH]c2ccccc12 (stereo not drawn) | -38.4%
36 | O=C(COC(=O)c1cccc(Cl)c1)Nc1ccc2[nH]c(=O)[nH]c2c1 | -0.957%
37 | O=C(Nc1ccc2c(c1)OCCO2)C1CCCN(c2ncccn2)C1 (stereo not drawn) | -3.09%
38 | COCC(=O)Nc1ccc(Br)cc1 | -12.4%
39 | O=C(O)c1ccc(/C=N/Nc2nc(N3CCCCC3)nc(N3CCCCC3)n2)cc1 | 3.03%
40 | CSc1ccc(S(=O)(=O)NCC(=O)OCC(=O)NC2(C#N)CCCCC2)cc1[N+](=O)[O-] | -5.06%

Row | Compound | inhibition
41 | COc1cccc(OCCOc2cccc(/C=N/n3cnnc3)c2)c1 | -9.36%
42 | O=C(Nc1ccc(N2CCCCC2)cc1)c1cc(S(=O)(=O)N2CCOCC2)ccc1F | 40.2%
43 | CCOC(=O)N1CCN(C(=O)c2ccccc2SCC(=O)NCC2CCCCC2)CC1 | -0.603%
44 | CN(C)c1ccc(NC(=O)CSc2n[nH]c(-c3ccco3)n2)cc1 | 98.9% (active)
45 | COc1cc([N+](=O)[O-])ccc1NC(=O)COC(=O)CCOc1ccc(C)cc1 | 24.6%
46 | Cc1cc2c(cc1C)NC(c1ccccn1)C1=C(CC(C)(C)CC1=O)N2 (stereo not drawn) | 99.2% (active)
47 | CN(Cc1c(F)cccc1Cl)C(=O)CNC(=O)c1ccc2c(c1)OCO2 | 1.35%
48 | COc1ccc(/C=N/NC(=O)c2ccncc2)cc1CN1CCCc2ccccc21 | 93.5% (active)
49 | CCCc1nc2ccccc2c(=O)n1/N=C/c1ccc(O)c(O)c1 | 98.6% (active)
50 | CCOc1ccc(-c2n[nH]c(=S)n2/N=C/c2cc3c(cc2[N+](=O)[O-])OCO3)cc1 | 84.2% (active)
51 | O=C(c1ccc2ccccc2n1)N1CCN(c2ccccc2Cl)CC1 | 2.19%
52 | CCOc1ccc(S(=O)(=O)Nc2cccc(C(=O)NCC3(N4CCCCC4)CCCCC3)c2)cc1 | -4.42%
53 | Cc1ccc(S(=O)(=O)Nc2nc(CN3CCOCC3)nc3sc(C)c(C)c23)cc1 | -1.38%
54 | O=C(C1CCC1)N1CCN(S(=O)(=O)c2ccc([N+](=O)[O-])cc2)CC1 | -24.2%
55 | N#C/C(=C\c1ccc(-c2cccc([N+](=O)[O-])c2)o1)C(=O)NCCN1CCOCC1 | -9.22%
56 | CCOc1ccc(CC(=O)NCCS(=O)(=O)N2CCN(c3ccccc3)CC2)cc1 | -1.48%
57 | COc1ccc(CNC(=O)C2(CC3CC(c4ccccc4)=NO3)CCN(C(=O)c3cccc(O)c3)CC2)cc1 (stereo not drawn) | -2.44%
58 | CCOC(=O)CSC1=C(C#N)C(c2ccco2)C(C(=O)OCc2ccccc2)=C(C)N1 (stereo not drawn) | -2.61%
